Seven sequences from publication PMC8384837, “Expanding the binding specificity for RNA recognition by a PUF domain” can be followed below.

Common to all, as to assay: yeast three-hybrid, YBZ-1, SC-Leu-His + 0.5 mM 3-AT, 4 days
Holding throughout (conditions): tags: N-Gal4 AD-HA kept; label: inside an RPR1-promoter hybrid RNA with tandem MS2 sites; ssRNA

For one assay, the target named is PUM1 PUF domain R8-KWG (Homo sapiens, UniProt Q14671 828-1176, N1122K;Y1123W;Q1126G). In short, it runs like this: (§1)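 Repeat regions from input (SC-Leu) and selection (SC-Leu-His + 0.5 mM 3-AT) plates were PCR-amplified and Illumina-sequenced after four days of growth. The cells were strain YBZ-1 with a LexA–MS2 coat fusion and a HIS3 reporter, co-expressing Pumilio-1 PUF domain libraries and matching RNA elements from a centromeric plasmid. The interaction score is the log change in variant frequency from input to selection, taken in log2 with a pseudocount of 1 for absent variants.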

Another assay addresses PUM1 PUF domain R5-TRK (Homo sapiens, UniProt Q14671 828-1176, C1007T;Q1011K). In short, it runs like this:
as §1

Another assay addresses PUM1 PUF domain R5-QQG (Homo sapiens, UniProt Q14671 828-1176, C1007Q;R1008Q;Q1011G). The procedure, abridged:
as §1

In the next assay the target is PUM1 PUF domain R5-PRF (Homo sapiens, UniProt Q14671 828-1176, C1007P;Q1011F). In short, it runs like this:
as §1

For a further assay, the target named is PUM1 PUF domain R3-CHG (Homo sapiens, UniProt Q14671 828-1176, R936H;Q939G). The procedure, abridged: as §1
Another assay has as its target PUM1 PUF domain R8-CYN (Homo sapiens, UniProt Q14671 828-1176, N1122C;Q1126N). The procedure, abridged: as §1
A further assay has as its target PUM1 PUF domain R1-TWR (Homo sapiens, UniProt Q14671 828-1176, S863T;R864W;Q867R). The procedure, abridged:
as §1

The next assay concerns the target PUM1 PUF domain R5-HKK (Homo sapiens, UniProt Q14671 828-1176, C1007H;R1008K;Q1011K). The procedure, abridged:
as §1

The next assay addresses PUM1 PUF domain R5-DFR (Homo sapiens, UniProt Q14671 828-1176, C1007D;R1008F;Q1011R). The procedure, abridged: as §1

PUM1 PUF domain R5-HKK, sequence (Q14671 828-1176 C1007H/R1008K/Q1011K): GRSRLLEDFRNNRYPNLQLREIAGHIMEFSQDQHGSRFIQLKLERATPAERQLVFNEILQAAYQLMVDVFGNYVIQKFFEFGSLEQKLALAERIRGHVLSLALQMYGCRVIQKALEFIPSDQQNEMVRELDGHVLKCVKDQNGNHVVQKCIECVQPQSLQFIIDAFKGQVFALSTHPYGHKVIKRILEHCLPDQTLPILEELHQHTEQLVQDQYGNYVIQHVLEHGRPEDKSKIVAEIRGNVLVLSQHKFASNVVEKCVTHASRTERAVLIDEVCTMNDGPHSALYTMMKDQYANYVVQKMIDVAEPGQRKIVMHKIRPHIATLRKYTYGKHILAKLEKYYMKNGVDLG
PUM1 PUF domain R8-CYN, sequence (Q14671 828-1176 N1122C/Q1126N): as the sequence (Q14671 828-1176 C1007H/R1008K/Q1011K) above, with H180C, K181R, K184Q, N295C, Q299N counted along it
PUM1 PUF domain R5-DFR, sequence (Q14671 828-1176 C1007D/R1008F/Q1011R): as the sequence (Q14671 828-1176 C1007H/R1008K/Q1011K) above, with H180D, K181F, K184R counted along it

In the case of “GGCUAGAACUAGUGGAUCCCCCGGCGCCCGGCGGCUCGAGCCCGGGUAAGUGUAAAUAGUCUGCAUGCCGCCGGGCGCCAUGCCUGCAGGUCGACUCUAGAAAACAUG”, the binding signal was 5.91 log2 enrichment (interaction score) with PUM1 PUF domain R8-KWG; 4.09 log2 enrichment (interaction score) with PUM1 PUF domain R5-TRK; 0.25 log2 enrichment (interaction score) with PUM1 PUF domain R5-QQG; 3.86 log2 enrichment (interaction score) with PUM1 PUF domain R5-PRF; 2.43 log2 enrichment (interaction score) with PUM1 PUF domain R3-CHG.

Turning to “GGCUAGAACUAGUGGAUCCCCCGGCGCCCGGCGGCUCGAGCCCGGGUAAGCGUAAAUAGUCUGCAUGCCGCCGGGCGCCAUGCCUGCAGGUCGACUCUAGAAAACAUG”, the binding signal with PUM1 PUF domain R8-KWG is 6.36 log2 enrichment (interaction score); with PUM1 PUF domain R8-CYN, 2.28 log2 enrichment (interaction score).

In the case of “GGCUAGAACUAGUGGAUCCCCCGGCGCCCGGCGGCUCGAGCCCGGGUAAGUGUAAAUCGUCUGCAUGCCGCCGGGCGCCAUGCCUGCAGGUCGACUCUAGAAAACAUG”, the binding signal in the assay with PUM1 PUF domain R1-TWR was 5.66 log2 enrichment (interaction score).

Take “GGCUAGAACUAGUGGAUCCCCCGGCGCCCGGCGGCUCGAGCCCGGGUAAGUGUAAAUUGUCUGCAUGCCGCCGGGCGCCAUGCCUGCAGGUCGACUCUAGAAAACAUG”: the binding signal with PUM1 PUF domain R1-TWR was 0.55 log2 enrichment (interaction score).

As to “GGCUAGAACUAGUGGAUCCCCCGGCGCCCGGCGGCUCGAGCCCGGGUAAGUGUUAAUAGUCUGCAUGCCGCCGGGCGCCAUGCCUGCAGGUCGACUCUAGAAAACAUG”, the binding signal was 2.41 log2 enrichment (interaction score) with PUM1 PUF domain R5-HKK, 4.73 log2 enrichment (interaction score) in the assay with PUM1 PUF domain R5-TRK and 2.7 log2 enrichment (interaction score) in the assay with PUM1 PUF domain R5-QQG.

As to “GGCUAGAACUAGUGGAUCCCCCGGCGCCCGGCGGCUCGAGCCCGGGUAAGUGUCAAUAGUCUGCAUGCCGCCGGGCGCCAUGCCUGCAGGUCGACUCUAGAAAACAUG”, the binding signal with PUM1 PUF domain R5-DFR was 5.27 log2 enrichment (interaction score).

On to “GGCUAGAACUAGUGGAUCCCCCGGCGCCCGGCGGCUCGAGCCCGGGUAAGUGUAAGUAGUCUGCAUGCCGCCGGGCGCCAUGCCUGCAGGUCGACUCUAGAAAACAUG”, for which the binding signal in the assay with PUM1 PUF domain R3-CHG was 0.98 log2 enrichment (interaction score).
